From PubChem BioAssay AID624331 (National Center for Advancing Translational Sciences (NCATS), 2012) come the findings set out here.

Results filed as inconclusive are left out. Entries that show only a call come without a potency. Calls of active or inactive are those of the source. Calls follow the shape of the dose curve; as a rule, active = well fitted activation curve with a large enough effect; inconclusive = small, poorly fitted or top-dose-only effect; inactive = no such curve, though single readings can be large or run the other way.

The nature of the test: qHTS assay for re-activators of p53 using a Luc reporter: Hit Validation with no p53 Expressed. The method, boiled down: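 Without p53 expression, cells (1000/well, Opti-MEM + 10% FBS) were exposed 24 h at 37 deg C to compounds in a 1:5 series from 10 mM stock (top 46.1 µM in well). Luminescent signal read 10 min after Amplite addition; actives flag unspecific activation.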
Potency is read from the fitted curve at half-maximal effect.

With `Cc1ccc(NC(CC(=O)c2ccccc2)c2ccc(F)cc2)cc1` (stereo not given), the Potency entry is “inactive”. As for `CCOc1ccc(NC(=O)/C=C/c2ccccc2)c([N+](=O)[O-])c1`, the entry is “inactive”; as for `Clc1ccc(OCc2nc(-c3ccccn3)n[nH]2)cc1`, “inactive”; as for `O=C(Nc1cccnc1)Nc1ccc(Br)cc1Cl`, “inactive”. Turning to `Cn1c(Cc2cccs2)nnc1SCc1nc2ccccc2[nH]1`, the Potency entry is “inactive”.

For `COc1cccc(C2(c3cccc(OC)c3)CC2C(=O)Nc2cccc3ccccc23)c1` (stereo not given), the Potency entry is “inactive”. Then `O=C(Nc1ccc2ccccc2c1)c1ccc(Cl)cc1Cl`, with “inactive”; and `O=C(NCCOc1ccccc1F)c1cc(F)c(F)cc1Cl`, with “inactive”; and `O=C(/C(=C\c1ccccc1)c1nc2ccccc2[nH]1)c1ccc(Cl)cc1`, with “inactive”. Then `Cc1ccc(-n2c(C)cc(C(=O)CSc3nnc4ccccn34)c2C)cc1`, with 731 nM (active); and `CC(=O)c1cccc(NC(=O)c2sc(Cl)nc2C)c1`, with “inactive”; and `O=C(/C=C/Nc1ccc(F)cc1F)c1cccs1`, with “inactive”. Take `COC(=O)c1ccc(-c2nc(-c3cccs3)no2)cc1`: the Potency entry is “inactive”. Then `O=C(CC1NC2CCCCC2NC1=O)Nc1ccc2c(c1)OCO2` (stereo not given), with “inactive”.

`CSC1=NCCN1C(=O)c1ccc(Br)o1`: the Potency entry was “inactive”.

`CC(=O)Nc1ccc(SCC(=O)c2cc(C)n(-c3ccccc3)c2C)cc1`: the Potency result is “inactive”.

In the case of `CC(C)/C=C1\CC/C(=C\c2ccc(N(C)C)cc2)C1=O`, the Potency result was “inactive”.

Consider `O=C(Nc1ccccc1Cl)c1ccc2c(=O)n3c(nc2c1)CCC3`, for which the Potency entry is “inactive”.

Consider `NNC(=O)c1cccc(COc2ccc(Br)cc2)c1`, for which the Potency entry is “inactive”. Then `CC(=O)c1cc2c(C)c(C(=O)c3ccccc3)oc2cc1O`, with “inactive”.

Consider `COc1ccc(N2CCN(C(=O)COC(=O)c3ccc(OC(F)F)cc3)CC2)cc1`, for which the Potency entry was “inactive”. As for `Cc1cc(NC(=O)c2ccc3nccnc3c2)ccc1Br`, the entry is “inactive”; as for `CCOc1ccc(-n2c(SCc3nc(-c4cccs4)no3)nnc2-c2ccncc2)cc1`, “inactive”. With `COc1ccc2nc(SCc3ccccc3)nc(C)c2c1`, the Potency result was “inactive”. As for `CCCCC(=O)N1CCCC(C)C1` (stereo not given), the entry is “inactive”.

Turning to `CCn1c(C)nc2cc(C(=O)NNC(=O)c3ccc(C)cc3)ccc21`, the Potency entry was “inactive”. As for `COc1cc(N/N=C/c2ccccc2O)ncn1`, the entry is “inactive”; as for `CN(C)CCN(CC1CCCN(Cc2ccccc2F)C1)C(=O)c1ccc(F)cc1` (stereo not given), “inactive”.

Consider `CCOC(=O)c1cc(-c2ccccc2)sc1NC(=O)CC`, for which the Potency result was “inactive”. Then `O=C(CC(=O)c1ccccc1O)c1cccc(F)c1`, with “inactive”. Then `Cc1nc2ccccc2nc(C)c1=NOCc1ccccc1Cl`, with “inactive”. As for `COc1ccc(NC(=O)/C(=C\c2ccc3c(c2)OCO3)NC(C)=O)cc1`, the entry is “inactive”; as for `O=C(CSc1nnc(-c2ccc(O)cc2)o1)N1CCOCC1`, “inactive”.

On to `O=C(Cn1cc(SCc2ccc(F)cc2)c2ccccc21)N1CCOCC1`, for which the Potency entry was “inactive”.

With `Cc1ccc(NC(=S)NC(=O)C2CCCCC2)c(Br)c1`, the Potency result is “inactive”. For the molecule `c1ccc2oc(C3=NNC(=NC4CC4)SC3)cc2c1`, the Potency entry is “inactive”. As for `CC(=O)N1CCN(C(=O)COC(=O)COc2c(C)cc(C)cc2C)CC1`, the entry is “inactive”; as for `CNC(=S)N/N=C(\C)c1ccc(N2CCOCC2)cc1`, “inactive”.

As to `Cc1ccc(OCCCNCCO)c(Br)c1`, the Potency result is “inactive”. On to `COc1ccc(C(=O)O/N=C(\N)c2ccccc2)c(OC)c1`, for which the Potency was 1160 nM (active). Then `O=C(Nc1nc(-c2ccco2)c(-c2ccco2)s1)c1ccc(F)cc1F`, with “inactive”; and `COc1ccc(-n2cnc3cc(C(=O)N4CCOCC4)ccc32)cc1`, with “inactive”.

For `Cc1ccc(C(=O)NC(=C(Cl)Cl)S(=O)(=O)c2ccccc2)cc1`, the Potency result is “inactive”.

As to `COc1ccccc1OCCn1nnc2ccccc21`, the Potency result is “inactive”. On to `CCOC(=O)c1[nH]nc(C(=O)c2ccc(Br)cc2)c1O`, for which the Potency entry was “inactive”. As to `C/C(=N/NC(=O)c1ccc2c(c1)OCO2)c1ccc(NC(=O)C(F)(F)F)cc1`, the Potency entry was “inactive”. Then `C/C(=N/NC(=S)Nc1ccccc1)c1ccc2c(c1)OCO2`, with “inactive”. As for `O=C(/C=C/c1ccco1)Nc1ccc2nn(-c3ccccc3)nc2c1`, the entry is “inactive”; as for `O=C(NOCc1ccccc1)c1ccccc1`, “inactive”. Then `CCCCC(=O)Nc1cccc(NC(=S)NC(=O)Cc2ccccc2)c1`, with “inactive”.

As to `O=C(NNC(=O)c1cccnc1SCc1cccc([N+](=O)[O-])c1)c1ccccn1`, the Potency entry was “inactive”. Then `Cn1c(CCN2CCCCC2)nc2cc(NC(=O)Nc3ccccc3)ccc21`, with “inactive”; and `O=C(/C=C/Nc1ccccc1F)c1cccs1`, with “inactive”; and `COc1ccc(-c2nnc(-c3ccc(Br)o3)o2)cc1OC`, with “inactive”. As for `CC(C)c1ccc(NC(=O)c2snc3ccc(Cl)cc23)cc1`, the figure is 1030 nM (active).
